# In PubChem BioAssay (NCATS):
# A number with no mark means an inactive call. Inconclusive results are not listed. Where a call stands in place of a potency, no number is given. Active and inactive are the calls of the source. Unless noted, the call rests on the fitted dose curve; in most records, active means well fitted curve in the direction sought with a large enough effect; inconclusive means small, poorly fitted or top-dose-only effect, or another doubt; inactive means no such curve, though single readings can be large; an effect the other way counts as inactive or inconclusive.
# How the values were obtained:
# [1] = Immunotoxin (SS1P) sensitization/mitigation study. Vehicle arm (DMEM) (AID 1159513; call rule not given here; further: potency means the concentration at half of the fitted maximal effect)
# [2] = Immunotoxin (HA22) sensitization/mitigation study. Vehicle arm (PBS) (AID 1159510; call rule not given here; further: potency means the concentration at half of the fitted maximal effect)
# [3] = qHTS assay for measurement of the activity of small molecule inhibitors on Zika virus induced Caspase-3 activity in human iPSC derived neural progenitor cells (hNPCs) (AID 1224857); further: nearly all actives have a fitted effect of over 65% in size
# How it was run: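 hNPCs seeded 350 cells/well, cultured 16–20 h; compounds added 1 h before ZIKV (2 FFU/cell), 37 C 6 h. Caspase-Glo 3/7 luminescence after 30 min RT; % inhibition from induction scaled to uninfected (0%) and infected (100%) wells.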
# [4] = qHTS assay for measurement of the activity of small molecule inhibitors on Zika virus induced Caspase-3 activity in human astrocytoma cells (AID 1224859)
# How it was run: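 Luminescence read-out (Caspase-Glo 3/7, 30 min RT) of caspase activity in SNB-19 cells infected 6 h with ZIKV, 2 FFU/cell, after 1 h compound pretreatment; % inhibition from induction normalised to uninfected (0%) and infected (100%) wells.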
# [5] = qHTS Screen of the MIPE 4.0 Collection Against Ewings Sarcoma (TC32) (AID 1259256); further: nearly all actives have a fitted effect of over 45% in size; further: potency means the concentration at half of the fitted maximal effect
# How it was run: (§1)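 CellTiter-Glo luminescence after 48 h compound exposure (titration) gave viability; percent activity used DMSO-treated cells as no inhibition and medium-only wells as full inhibition. Cells grown in RPMI/5% FBS, dosed 4 h post-seeding.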
# [6] = NS1 protein of Zika virus - qHTS assay to identify small molecule inhibitors in human HEK 293 cells (AID 1347053); further: nearly all actives have a fitted effect of over 55% in size
# How it was run: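 Inhibition of NS1 expression was scored in HEK 293 cells given compound 1 h ahead of MR766 virus (MOI = 0.5). Following 24 h at 37 C, two anti-NS1 antibodies generated a TR-FRET signal, scaled between uninfected and infected controls.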
# [7] = qHTS assay to identify small molecule inhibitors of chordoma cells - UCH-1 (AID 1259355); further: nearly all actives have a fitted effect of over 55% in size
# How it was run: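 Seed 800 cells per well; incubate overnight at 37 C, 5% CO2. Add test compounds (15 concentrations), then the auranofin–topoisomerase-agent combination. Incubate 48hr, add CellTiter-Glo, wait 30min, read luminescence.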
# [8] = qHTS assay to identify small molecule inhibitors of chordoma cells - UCH-2 (AID 1259356)
# [9] = P-glycoprotein substrates identified in KB-8-5-11 adenocarcinoma cell line, qHTS therapeutic library screen (AID 1346987); further: nearly all actives have a fitted effect of over 65% in size
# How it was run: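 KB-8-5-11, a colchicine-selected P-gp-overexpressing KB-3-1 subline, was grown without colchicine for the assay. Cells were seeded at 500 cells/well, dosed in concentration-response and incubated 72 h at 37 degree C, 5% CO2. Viability was read by CellTiter-Glo luminescence.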
# [10] = Natriuretic polypeptide receptor (hNpr1) antagonism - Pilot counterscreen GloSensor control cell line (AID 1347045; calls by dose curve)
# How it was run: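 HEK293 cGMP GloSensor cells preloaded 2 h with 2% GloSensor reagent, then compound 30 min before baseline luminescence read. Stimulated with 50 uM sodium nitroprusside, 20 min at room temperature, then read again; counterscreen for Npr1 antagonism.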
# [11] = molecular target: Atrial natriuretic peptide receptor 1 (Homo sapiens) (UniProt P16066); assay: Natriuretic polypeptide receptor (hNpr1) antagonism - Pilot screen (AID 1347049; calls by dose curve;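 further: agonist-evoked cGMP luminescence read 20 min after hNppA addition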)
# How it was run: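 Readout is cGMP-driven firefly luciferase luminescence in HEK293 cells carrying hNpr1 and a PDE5-domain GloSensor, read before and 20 min after 0.1 nM hNppA stimulation. Cells had 2% substrate reagent for 2 h and test compound for 30 min.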
# [12] = P-glycoprotein substrates identified in KB-3-1 adenocarcinoma cell line, qHTS therapeutic library screen (AID 1346986); conditions: KB-3-1 parental cells viability, CellTiter-Glo, 72 h; at 44.5 µM (top of the series) unless noted; further: nearly all actives have a fitted effect of over 60% in size
# How it was run: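 Cells seeded 500/well in DMEM/10% FCS; compounds pinned in dose-response; 72 h incubation; CellTiter-Glo added, 5 min, luminescence. KB-8-5-11 run ±tariquidar to test reversal of P-gp resistance.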
# [13] = qHTS Screen of the MIPE 4.0 Collection Against Ewings Sarcoma (RDES) (AID 1259252); further: nearly all actives have a fitted effect of over 35% in size
# How it was run: as §1
# [14] = qHTS Screen of the MIPE 4.0 Collection Against Ewings Sarcoma (EW8) (AID 1259255); further: nearly all actives have a fitted effect of over 35% in size
# How it was run: as §1
# [15] = molecular target: T1, Tyrosine-protein phosphatase non-receptor type substrate 1 (Homo sapiens) + Leukocyte surface antigen CD47 (Homo sapiens) (UniProt P78324+Q08722); assay: CD47-SIRPalpha protein protein interaction - LANCE assay qHTS validation (AID 1347057; active means well fitted curve in the direction sought with a large enough effect in the signal ratio, with a control signal flat, not every such curve was filed as active; the % refers to the signal ratio)
# How it was run: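 First, His-tagged CD47 and Eu-labelled anti-His antibody met the compound for 30 min; next, site-specifically biotinylated SIRPalpha was added for 30 min; finally streptavidin-APC was added before reading the TR-FRET ratio.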
# [16] = molecular target: T1, Tyrosine-protein phosphatase non-receptor type substrate 1 (Homo sapiens) + Leukocyte surface antigen CD47 (Homo sapiens); assay: CD47-SIRPalpha protein protein interaction - HTRF assay qHTS validation (AID 1347058; active means well fitted curve in the direction sought with a large enough effect in the signal ratio, not every such curve was filed as active; the % refers to the signal ratio;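 further: recombinant soluble extracellular CD47 with His tag and biotinylated SIRPalpha domains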)
# How it was run: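 TR-FRET read (Ch1/Ch2 ratio) of soluble extracellular CD47 and Avi-biotinylated SIRPalpha domains in PBS pH 7.4 with 0.05% IGEPAL; 7-point compound titration. Sequential 30 min room-temperature steps; non-biotinylated SIRPalpha as control inhibitor.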
# [17] = qHTS Screen of the MIPE 4.0 Collection Against Ewings Sarcoma (TC71) (AID 1259253); further: nearly all actives have a fitted effect of over 40% in size
# How it was run: as §1
# [18] = Identifying Small Molecule Inhibitors of Pancreatic Cancer Stem Cells (SN12C, Adherent) (AID 1259358);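 further: cell survival measured after 48 h of compound exposure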
# How it was run: (§2)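 Cytotoxicity read by CellTiter-Glo luminescence after 48 h compound exposure at 37C; percent activity scaled between DMSO-treated cells and cell-free wells. Spheroid formats used cells pre-formed 14 days in stem cell media on hydrogel.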
# [19] = Identifying Small Molecule Inhibitors of Pancreatic Cancer Stem Cells (SN12C, Spheroid) (AID 1259360)
# How it was run: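 After a 4 h attachment period, compounds were pinned into wells and cultures held 48 h under standard incubator conditions. Viability was then measured as CellTiter-Glo luminescence following 10 min at room temperature.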
# [20] = Identifying Small Molecule Inhibitors of Pancreatic Cancer Stem Cells (A278, Adherent) (AID 1259361); further: nearly all actives have a fitted effect of over 35% in size
# How it was run: as §2
# T1 sequence (P78324 whole entry, looked up): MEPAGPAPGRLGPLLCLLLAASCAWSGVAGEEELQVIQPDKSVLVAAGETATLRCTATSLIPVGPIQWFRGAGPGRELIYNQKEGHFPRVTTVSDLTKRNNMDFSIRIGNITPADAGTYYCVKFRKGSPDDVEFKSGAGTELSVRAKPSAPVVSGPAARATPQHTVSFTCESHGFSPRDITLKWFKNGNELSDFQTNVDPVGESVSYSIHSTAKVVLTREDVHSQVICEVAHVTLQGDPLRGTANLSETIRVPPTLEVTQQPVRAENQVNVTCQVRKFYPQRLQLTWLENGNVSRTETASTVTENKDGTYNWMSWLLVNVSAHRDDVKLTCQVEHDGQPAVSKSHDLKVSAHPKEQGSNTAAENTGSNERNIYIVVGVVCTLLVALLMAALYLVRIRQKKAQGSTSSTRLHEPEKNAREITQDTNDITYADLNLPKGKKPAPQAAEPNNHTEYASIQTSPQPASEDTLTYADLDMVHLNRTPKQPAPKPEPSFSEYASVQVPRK
# T1 sequence (Q08722 whole entry, looked up): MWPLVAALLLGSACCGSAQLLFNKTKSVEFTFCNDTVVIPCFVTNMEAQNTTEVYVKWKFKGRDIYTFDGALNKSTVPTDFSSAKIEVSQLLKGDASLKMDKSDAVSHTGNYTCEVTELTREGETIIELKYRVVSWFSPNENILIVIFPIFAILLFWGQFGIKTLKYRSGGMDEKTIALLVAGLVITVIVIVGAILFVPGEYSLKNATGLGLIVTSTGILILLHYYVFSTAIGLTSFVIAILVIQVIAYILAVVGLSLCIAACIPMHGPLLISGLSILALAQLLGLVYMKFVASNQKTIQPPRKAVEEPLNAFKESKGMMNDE
# Sequence of Atrial natriuretic peptide receptor 1 (Homo sapiens) (P16066 whole entry, looked up): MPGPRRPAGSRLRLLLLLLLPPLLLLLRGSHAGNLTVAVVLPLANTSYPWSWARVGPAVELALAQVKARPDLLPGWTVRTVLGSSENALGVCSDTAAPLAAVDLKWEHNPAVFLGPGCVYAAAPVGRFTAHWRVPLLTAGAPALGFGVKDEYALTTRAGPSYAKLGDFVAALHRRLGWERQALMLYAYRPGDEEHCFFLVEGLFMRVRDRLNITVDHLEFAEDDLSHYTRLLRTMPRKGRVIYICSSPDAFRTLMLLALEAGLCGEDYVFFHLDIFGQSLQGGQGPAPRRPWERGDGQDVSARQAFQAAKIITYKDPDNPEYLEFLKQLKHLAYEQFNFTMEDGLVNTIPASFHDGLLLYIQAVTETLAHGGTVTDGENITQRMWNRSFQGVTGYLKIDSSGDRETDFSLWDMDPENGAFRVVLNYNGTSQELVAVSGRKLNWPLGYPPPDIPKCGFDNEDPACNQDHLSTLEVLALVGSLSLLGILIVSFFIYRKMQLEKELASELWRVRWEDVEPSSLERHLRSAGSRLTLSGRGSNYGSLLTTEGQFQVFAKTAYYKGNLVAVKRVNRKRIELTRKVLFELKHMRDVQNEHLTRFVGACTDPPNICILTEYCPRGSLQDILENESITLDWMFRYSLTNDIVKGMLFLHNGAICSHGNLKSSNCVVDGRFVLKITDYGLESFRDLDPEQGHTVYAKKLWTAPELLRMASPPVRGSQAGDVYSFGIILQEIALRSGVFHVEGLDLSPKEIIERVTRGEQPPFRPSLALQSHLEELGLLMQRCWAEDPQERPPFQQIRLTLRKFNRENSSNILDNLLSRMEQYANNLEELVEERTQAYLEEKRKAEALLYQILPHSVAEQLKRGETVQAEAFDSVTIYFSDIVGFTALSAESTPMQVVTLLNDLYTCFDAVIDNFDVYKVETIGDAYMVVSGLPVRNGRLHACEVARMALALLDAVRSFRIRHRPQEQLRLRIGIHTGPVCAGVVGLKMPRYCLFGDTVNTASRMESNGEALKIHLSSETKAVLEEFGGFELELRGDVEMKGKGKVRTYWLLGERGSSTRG
smiles,measurement,setting,value
Cc1ccc(Nc2nccc(N(C)c3ccc4c(C)n(C)nc4c3)n2)cc1S(N)(=O)=O,Potency,[1],20.9 µM (active)
S=c1nc[nH]c2nc[nH]c12,Potency,[2],0.605 µM (active)
same,Potency,[1],0.605 µM (active)
C[N+]1(C)[C@@H]2CC(OC(=O)[C@H](CO)c3ccccc3)C[C@H]1[C@@H]1O[C@@H]12 (some centres undefined),outcome,[3],inactive
C[C@]12CC[C@H]3[C@@H](CC[C@@]45O[C@H]4C(O)=C(C#N)C[C@]35C)[C@H]1CC[C@H]2O,outcome,[3],inactive
same,outcome,[4],inactive
same,Potency,[5],20.9 µM (active)
same,outcome,[6],inactive
O=[N+]([O-])O[C@H]1CO[C@H]2[C@@H]1OC[C@H]2O[N+](=O)[O-],outcome,[3],inactive
same,outcome,[4],inactive
same,outcome,[7],inactive
same,outcome,[8],inactive
same,Potency,[9],inactive
same,outcome,[6],inactive
CCCCC/C=C\C/C=C\C/C=C\C/C=C\CCCC(=O)NCC(=O)O,outcome,[3],inactive
same,outcome,[4],inactive
same,"activity, negative = inhibition",[7],-4.51% [at 4.2 µM]
same,"activity change, negative = inhibition",[8],-22% [at 4.61 µM]
same,"activity change, negative = cytotoxicity",[9],0.883% [at 5.11 µM]
same,outcome,[10],inactive
same,outcome,[11],inactive
same,outcome,[6],inactive
CC(=O)OCC1=C(C(=O)O)N2C(=O)[C@@H](N)[C@H]2SC1,outcome,[3],inactive
same,outcome,[4],inactive
same,outcome,[7],inactive
same,outcome,[8],inactive
same,outcome,[12],inactive
same,Potency,[9],inactive
same,outcome,[6],inactive
C=CCN1C[C@H](C)N([C@H](c2ccc(C(=O)N(CC)CC)cc2)c2cccc(OC)c2)C[C@H]1C,outcome,[3],inactive
same,outcome,[4],inactive
same,outcome,[7],inactive
same,outcome,[8],inactive
same,outcome,[12],inactive [at 9.29 µM]
same,"activity change, negative = cytotoxicity",[9],-6.15% [at 9.29 µM]
same,outcome,[6],inactive
CC(C)=CC1C(C(=O)OCN2C(=O)C3=C(CCCC3)C2=O)C1(C)C (centres undefined),outcome,[3],inactive
same,outcome,[4],inactive
same,outcome,[7],inactive
same,outcome,[8],inactive
same,Potency,[9],inactive
same,outcome,[6],inactive
Nc1nc2ccc(OC(F)(F)F)cc2s1,Potency,[2],23.5 µM (active)
Nc1ccccc1C(=O)O,outcome,[3],inactive
same,outcome,[4],inactive
same,outcome,[7],inactive
same,outcome,[8],inactive
same,Potency,[9],inactive
same,outcome,[6],inactive
CC(C)C[C@H](CN)CC(=O)O,outcome,[3],inactive
same,outcome,[4],inactive
same,Potency,[13],inactive
same,outcome,[14],inactive
same,outcome,[8],inactive
same,Potency,[9],inactive
same,outcome,[6],inactive
O=c1[nH]oc2c1CCNC2,outcome,[3],inactive
same,outcome,[4],inactive
same,outcome,[7],inactive
same,outcome,[8],inactive
same,Potency,[9],inactive
same,outcome,[10],inactive
same,outcome,[11],inactive
same,outcome,[6],inactive
same,outcome,[15],inactive
same,outcome,[16],inactive
CC(C)c1cccc(C(C)C)c1O,outcome,[3],inactive
same,outcome,[4],inactive
same,Potency,[13],inactive
same,Potency,[17],inactive
same,outcome,[14],inactive
same,Potency,[5],inactive
same,outcome,[7],inactive
same,outcome,[8],inactive
same,Potency,[9],inactive
same,outcome,[10],inactive
same,outcome,[11],inactive
same,outcome,[6],inactive
same,outcome,[15],inactive
same,outcome,[16],inactive
CNC(=O)c1ccccc1Sc1ccc2c(/C=C/c3ccccn3)n[nH]c2c1,Potency,[2],6.62 µM (active)
same,Potency,[1],1.05 µM (active)
CCC1(c2ccc(N)cc2)CCC(=O)NC1=O (centres undefined),outcome,[3],inactive
same,outcome,[4],inactive
same,Potency,[13],inactive
same,Potency,[17],inactive
same,outcome,[14],inactive
same,Potency,[5],inactive
same,outcome,[7],inactive
same,outcome,[8],inactive
same,Potency,[9],inactive
same,outcome,[10],inactive
same,outcome,[11],inactive
same,outcome,[6],inactive
same,outcome,[15],inactive
same,outcome,[16],inactive
CC(NC(C)(C)C)C(=O)c1cccc(Cl)c1 (centres undefined),outcome,[3],inactive
same,outcome,[4],inactive
same,Potency,[13],inactive
same,Potency,[17],inactive
same,outcome,[14],inactive
same,Potency,[5],inactive
same,outcome,[7],inactive
same,outcome,[8],inactive
same,Potency,[9],inactive
same,outcome,[10],inactive
same,outcome,[11],inactive
same,outcome,[6],inactive
same,outcome,[15],inactive
same,outcome,[16],inactive
Cc1ncsc1CCCl,outcome,[3],inactive
same,outcome,[4],inactive
same,outcome,[7],inactive
same,outcome,[8],inactive
same,Potency,[9],inactive
same,outcome,[10],inactive
same,outcome,[11],inactive
same,outcome,[6],inactive
same,outcome,[15],inactive
same,outcome,[16],inactive
O=C(O)CCCc1ccc(N(CCCl)CCCl)cc1,outcome,[3],inactive
same,outcome,[4],inactive
same,Potency,[5],inactive
same,outcome,[7],inactive
same,outcome,[8],inactive
same,outcome,[12],inactive
same,Potency,[9],inactive
same,outcome,[10],inactive
same,outcome,[11],inactive
same,outcome,[6],inactive
CCCc1nn(C)c2c(=O)[nH]c(-c3cc(S(=O)(=O)N4CCN(C)CC4)ccc3OCC)nc12,Potency,[2],inactive
same,Potency,[1],inactive
Nc1nc(Cl)nc2c1ncn2[C@H]1C[C@H](O)[C@@H](CO)O1,Potency,[2],9.59 µM (active)
same,Potency,[1],48.1 µM (active)
C#C[C@]1(O)CC[C@H]2[C@@H]3CCC4=CC(=O)CC[C@]4(C)[C@H]3CC[C@@]21C,outcome,[3],inactive
same,outcome,[4],inactive
same,outcome,[7],inactive
same,outcome,[8],inactive
same,Potency,[9],inactive
same,outcome,[6],inactive
O=P1(N(CCCl)CCCl)NCCCO1 (centres undefined),Potency,[2],inactive
same,Potency,[1],inactive
same,outcome,[3],inactive
same,outcome,[4],inactive
same,Potency,[17],inactive
same,outcome,[14],inactive
same,Potency,[5],0.0021 µM (active)
same,outcome,[7],inactive
same,outcome,[8],inactive
same,outcome,[18],inactive
same,outcome,[19],inactive
same,outcome,[20],inactive
same,Potency,[9],inactive
same,outcome,[10],inactive
same,outcome,[11],inactive
same,outcome,[6],inactive
same,outcome,[15],inactive
same,outcome,[16],inactive
c1ccc2c(c1)sc1ccccc12,outcome,[3],inactive
same,outcome,[4],inactive
same,outcome,[7],inactive
same,outcome,[8],inactive
same,Potency,[9],inactive
same,outcome,[6],inactive
CC(C)N(CCC(C(N)=O)(c1ccccc1)c1ccccn1)C(C)C (centres undefined),outcome,[3],inactive
same,outcome,[4],inactive
same,outcome,[7],inactive
same,outcome,[8],inactive
same,Potency,[9],inactive
same,outcome,[10],inactive
same,outcome,[11],inactive
same,outcome,[6],inactive
same,outcome,[15],inactive
same,outcome,[16],inactive
